Our source for the Potency and activity change, negative = cytotoxicity values is PubChem BioAssay (NCATS).

Inconclusive results are not listed. Where a call stands in place of a potency, no number is given. Unmarked numbers belong to inactive results. Calls of active or inactive are those of the source. The call rests on the fitted dose curve; in most records, active means well fitted cell-killing curve with a large enough effect; inconclusive means small, poorly fitted or top-dose-only effect, or effect the other way; inactive means flat fitted curve, though single readings scatter.

This assay relates to CASKI. Briefly: Primary qHTS to identify gynecologic anti-cancer compounds using libraries of approved drugs and bioactive compounds (AID 1345084). Further: nearly all actives have a fitted effect of over 55% in size. The conditions noted are these: Gynecologic cancer cell panel viability, ATPlite luminescence, 48 h; series mostly up to 57.5 µM. An outline of the steps: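 Cytotoxicity screen measuring ATP content by luciferase luminescence. Each compound is applied at five concentrations for 48 h at 37 C with 5% CO2.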
With `CC1(C)CCC(C)(C)c2cc3c(cc21)Sc1ccccc1N=C3c1ccc(C(=O)O)cc1`, the Potency entry is “inactive”.

In the case of `O=C(O)c1n[nH]c2c1C[C@H]1C[C@@H]21`, the Potency entry was “inactive”. For the compound `COc1cc(C2Oc3c(O)cc(CCCO)cc3C2CO)ccc1O[C@H]1O[C@H](C)[C@@H](O)[C@H](O)[C@@H]1O` (stereo partly drawn), the Potency entry was “inactive”. On the same count and under the same terms, to `CC(=C/C(=O)O)/C=C/[C@]1(O)[C@@]2(C)CO[C@]1(C)C[C@H](O[C@@H]1O[C@H](CO)[C@@H](O)[C@H](O)[C@H]1O)C2` belongs “inactive”; to `CC1(C)CC[C@]2(C(=O)O)CC[C@]3(C)C(=CCC4[C@@]5(C)C[C@H](O)[C@H](O[C@@H]6OC[C@H](O)[C@H](O)[C@H]6O)[C@@](C)(CO)C5CC[C@]43C)[C@@H]2C1` (stereo partly drawn), “inactive”.

Take `C1CCN2CC3C[C@@H](CN4CCCC[C@@H]34)[C@H]2C1`: the Potency result is “inactive”. As for `COc1ccc(C)c2sc(NC(=O)c3ccncc3)nc12`, the Potency result is “inactive”. In the case of `CC(C)[C@@H](C)/C=C/[C@@H](C)[C@H]1CC[C@H]2C3=CC=C4C[C@@H](O)CC[C@]4(C)[C@H]3CC[C@]12C`, the Potency entry is “inactive”. Consider `COc1ccccc1CC(C(=O)O)N(C)C(=O)c1ccccc1` (stereo not drawn), for which the Potency entry was “inactive”. Take `C=C1[C@@H]2[C@H]3OC(=O)C(=C)[C@@H]3CC[C@@](C)(O)[C@@H]2C[C@@H]1O[C@@H]1O[C@H](CO)[C@@H](O)[C@H](O)[C@H]1O`: the Potency entry is “inactive”.

As for `COCCCNCC1COc2ccccc2O1` (stereo not drawn), the Potency entry is “inactive”. As for `COc1cc(/C=C/C(=O)OC2CC(OC(C)=O)C(OC(C)=O)C3C2CCC2C(=O)OC(c4ccoc4)CC23C)ccc1O[C@@H]1O[C@H](CO)[C@@H](O)[C@H](O)[C@H]1O` (stereo partly drawn), the Potency result was “inactive”. The same measure, in the same setting: the value for `CO[C@@H]1CC[C@H](OC[C@]2(COC(=O)c3ccc(C)[nH]3)[C@H](OC(C)=O)CC[C@@]3(C)[C@@H]4CC=C(C)[C@@H](C5=C(O)C(=O)OC5O)[C@]4(C)CC[C@@H]32)O[C@H]1C` (stereo partly drawn) was “inactive”; that for `C=C1CCC2C(OC(=O)C2(O)COC(C)=O)C2C(=C)C(O)CC12` (stereo not drawn) was “inactive”; that for `CC1=C2C=C(CO)C(CO)CCC2(C)CCC1=O` (stereo not drawn) was “inactive”. In the case of `C=C1[C@H]2CC[C@]3(O)[C@@](CC[C@@H]4[C@](C)(C(=O)O)CCC[C@]43C)(C2)[C@H]1OC(=O)/C(C)=C\C`, the Potency result was “inactive”.

Turning to `O=C(O[C@H]1[C@@H]2C=CO[C@@H](O[C@@H]3O[C@H](CO)[C@@H](O)[C@H](O)[C@H]3O)[C@@H]2[C@@]2(CO)O[C@@H]12)c1ccc(O)cc1`, the Potency entry was “inactive”. Same read-out and setting: to `CC(C)(O)/C=C1/C(=O)C(C)(C)C(=O)C(C)(C)C1(O)O[C@@H]1O[C@H](COC(=O)c2cc(O)c(O)c(O)c2)[C@@H](O)[C@H](O)[C@H]1O` (stereo partly drawn) belongs “inactive”; to `CN1CC[C@@H](NC(=O)Nc2ccc(C#N)cc2)C[C@@H]1c1nc2ccccc2[nH]1`, “inactive”. As for `C[C@H]1[C@H](C)CC[C@]2(C(=O)O[C@@H]3O[C@H](CO)[C@@H](O)[C@H](O)[C@H]3O)CC[C@]3(C(=O)O)C(=CCC4[C@@]5(C)CC[C@H](O[C@@H]6O[C@H](CO)[C@@H](O)[C@H](O)[C@H]6O)C(C)(C)C5CC[C@]43C)[C@H]12` (stereo partly drawn), the activity change, negative = cytotoxicity is 0.925% [at 11.6 µM]. As for `c1nc(NC2CCCCCC2)c2cc(CNC[C@H]3CCCO3)sc2n1`, the Potency result is “inactive”.

On to `CCNC(=O)[C@H]1O[C@H](n2cnc3c(NCC(c4ccccc4)c4ccccc4)nc(C(=O)NCCNC(=O)NC4CCN(c5ccccn5)CC4)nc32)[C@H](O)[C@@H]1O`, for which the Potency result was “inactive”. The same measure, in the same setting: the value for `CC1CC(=O)C2=C(O1)OC1(C)CCC3C(C)(C)C=CC(=O)C3(C)C1C2` (stereo not drawn) was “inactive”; that for `COc1ncc(-c2ccc3c(Nc4cc(Oc5cc(F)cc(F)c5)cc(C(=O)O)c4)c(S(=O)(=O)NC4CC4)cnc3c2)c(OC)n1` was “inactive”; that for `CC(=O)O[C@@H]1[C@H]2[C@@H](OC(=O)c3ccccc3)[C@@H](C)C[C@]2(O)[C@H](OC(C)=O)[C@@]2(C)[C@@H]3CC(C)(C)C(=O)[C@]3(OC(C)=O)C[C@@]12C` was “inactive”. On the same count and under the same terms, to `COc1ccc(/C=C/C(=O)O[C@@H]2[C@@H](OC(C)=O)[C@@H](OC(C)=O)[C@H](O[C@H]3[C@@H]4C=CO[C@@H](O[C@@H]5O[C@H](CO)[C@@H](O)[C@H](O)[C@H]5O)[C@@H]4[C@@]4(CO)O[C@@H]34)O[C@H]2C)cc1O` belongs “inactive”. On the same count and under the same terms, the value for `CC1=CC(=O)OC(C)(CC(C)(O)C(=O)O)C1` (stereo not drawn) was “inactive”.

Consider `O=C(OCc1cccc(O)c1O[C@@H]1O[C@H](CO)[C@@H](O)[C@H](O)[C@H]1O)C1(O)C(=O)C2C=CC1C1C=CC(=O)C(O)(C(=O)OCc3cccc(O)c3O[C@@H]3O[C@H](CO)[C@@H](O)[C@H](O)[C@H]3O)C21` (stereo partly drawn), for which the activity change, negative = cytotoxicity was -17.5% [at 11.6 µM]. Take `C[C@H]1[C@H](C)CC[C@]2(C(=O)O)CC[C@]3(C)C(=CC[C@@H]4[C@@]5(C)C[C@@H](O)[C@H](O)[C@@](C)(CO)[C@@H]5CC[C@]43C)[C@H]12`: the Potency result is “inactive”.

In the case of `COc1cc(C[C@H]2COC(=O)[C@@H]2Cc2ccc(O)c(OC)c2)ccc1O`, the Potency result was “inactive”.

On to `COC(=O)C1=CO[C@@H](O[C@@H]2O[C@H](CO)[C@@H](O)[C@H](O)[C@H]2O)[C@@H]2[C@@](C)(O)[C@@H](O)C[C@]12O`, for which the Potency result was “inactive”. For `C/C(=C\CCC(C)(O)c1ccc(C)cc1)C(=O)O` (stereo not drawn), the Potency result is “inactive”.

With `C/C=C(\C)C(=O)O[C@H]1[C@H](O)[C@]2(COC(C)=O)[C@H](O)C[C@]3(C)C(=CCC4[C@@]5(C)CC[C@H](O[C@@H]6O[C@H](C(=O)O)[C@@H](O[C@@H]7O[C@H](CO)[C@@H](O)[C@H](O)[C@H]7O)[C@H](O)[C@H]6O[C@@H]6O[C@H](CO)[C@@H](O)[C@H](O)[C@H]6O)[C@](C)(CO)C5CC[C@]43C)[C@@H]2CC1(C)C` (stereo partly drawn), the activity change, negative = cytotoxicity was 1.43% [at 11.6 µM]. `COC1=Cc2c(nc3n(c2=O)C(C)C(=O)NC3(O)C(C)C)OC=C1` (stereo not drawn): the Potency entry is “inactive”. Regarding `COc1c(C(CC(C)C)OC(C)=O)ccc(Oc2c(O)cc(C)cc2/C=C/C(C)=O)c1C(=O)O` (stereo not drawn), the Potency entry is “inactive”. With `COc1cc(O[C@@H]2O[C@H](CO)[C@@H](O)[C@H](O)[C@H]2O)c(CCC(=O)OC[C@H]2O[C@@H](Oc3cc(OC)c(C4OC(=O)C(C)(O)C4O)cc3CCC(=O)O)[C@H](O)[C@@H](O)[C@@H]2O)cc1C1OC(=O)C(C)(O)C1O` (stereo partly drawn), the activity change, negative = cytotoxicity is -4.91% [at 11.6 µM]. Regarding `CC1CC(O)CC(C)(C)C1(O)CCO` (stereo not drawn), the Potency entry was “inactive”.

With `CC(=O)c1c(O)cc2c(c1C)C(=O)CC(O)C2` (stereo not drawn), the Potency entry was “inactive”.
